PubChem BioAssay AID1159580 (chemical genetic matrix, 2015)
Screen size: about 5,500 compounds; about 2,000 (36%) were called active. Not shown: some 18% with an inconclusive outcome. Cut-off read from the data, not from the text of the source: active = normalized growth mostly below about 0.91 (no sharp cut-off); inconclusive = no clear call, values can overlap the other calls; inactive = mostly above about 0.92. The list shows a part of the results.

Assay: chemical genetic growth profiling, strain panel (AID 1159580);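 note: tested at 20 µM; growth read once vehicle control cultures reached saturation at 30 °C; 1 = growth at the plate median or of vehicle wells; lower values mean less growth of the strain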
Details: growth OD

Measured: normalized growth

Cn1c(=O)[nH]c(=O)c2[nH]cnc21
inactive: S. cerevisiae deletion strains, locus YJR075W, strain HOC1, hits give low values 0.995 | S. cerevisiae deletion strains, locus YKL009W, strain mrt4, hits give low values 0.998 | S. cerevisiae deletion strains, locus YKL068W, hits give low values 0.97 | S. cerevisiae deletion strains, locus YKL085W, strain MDH1 (second series), hits give low values 0.976 | S. cerevisiae deletion strains, locus YKL085W, strain MDH1, hits give low values 0.976 | S. cerevisiae deletion strains, locus YKL160W, strain elf1, hits give low values 1 | S. cerevisiae deletion strains, locus YKL190W, strain CNB1, hits give low values 0.995 | S. cerevisiae deletion strains, locus YKR001C, strain vps1, hits give low values 0.987 | S. cerevisiae deletion strains, locus YKR026C, strain gcn3, hits give low values 0.984 | S. cerevisiae deletion strains, locus YKR091W, strain srl3, hits give low values 0.992 | S. cerevisiae deletion strains, locus YLL001W, strain dnm1, hits give low values 1.01 | S. cerevisiae deletion strains, locus YLL026W, hits give low values 1 | S. cerevisiae deletion strains, locus YLL041C, strain sdh2, hits give low values 1 | S. cerevisiae deletion strains, locus YLR027C, strain aat2, hits give low values 0.974 | S. cerevisiae deletion strains, locus YLR039C, strain RIC1, hits give low values 0.974 | S. cerevisiae deletion strains, locus YLR058C, strain SHM2, hits give low values 0.988 | S. cerevisiae deletion strains, locus YLR102C, strain apc9, hits give low values 0.972 | S. cerevisiae deletion strains, locus YLR113W, strain HOG1, hits give low values 0.998 | S. cerevisiae deletion strains, locus YLR221C, strain rsa3, hits give low values 1.01 | S. cerevisiae deletion strains, locus YLR258W, strain gsy2, hits give low values 0.999 | S. cerevisiae deletion strains, locus YLR262C, strain YPT6 (second series), hits give low values 0.976 | S. cerevisiae deletion strains, locus YLR262C, strain YPT6, hits give low values 1.01 | S. cerevisiae deletion strains, locus YLR268W, strain sec22, hits give low values 0.956 | S. cerevisiae deletion strains, locus YLR320W, strain mms22, hits give low values 0.987 | S. cerevisiae deletion strains, locus YLR330W, strain CHS5, hits give low values 0.991 | S. cerevisiae deletion strains, locus YLR342W, strain FKS1 (second series), hits give low values 1.01 | S. cerevisiae deletion strains, locus YLR342W, strain FKS1, hits give low values 1.01 | S. cerevisiae deletion strains, locus YLR357W, strain rsc2, hits give low values 0.971 | S. cerevisiae deletion strains, locus YLR370C, strain arc18, hits give low values 0.989 | S. cerevisiae deletion strains, locus YLR371W, strain rom2, hits give low values 0.96 | S. cerevisiae deletion strains, locus YLR384C, strain iki3, hits give low values 0.983 | S. cerevisiae deletion strains, locus YLR418C, strain cdc73, hits give low values 0.983 | S. cerevisiae deletion strains, locus YML016C, strain PPZ1, hits give low values 0.986 | S. cerevisiae deletion strains, locus YML032C, strain rad52, hits give low values 0.974 | S. cerevisiae deletion strains, locus YML120C, strain ndi1, hits give low values 0.999 | S. cerevisiae deletion strains, locus YML124C, strain tub3, hits give low values 0.972 | S. cerevisiae deletion strains, locus YMR058W, strain fet3, hits give low values 1.01 | S. cerevisiae deletion strains, locus YMR078C, strain ctf18, hits give low values 0.954 | S. cerevisiae deletion strains, locus YMR125W, strain sto1, hits give low values 1.01 | S. cerevisiae deletion strains, locus YMR129W, hits give low values 0.99 | S. cerevisiae deletion strains, locus YMR205C, strain PFK2, hits give low values 0.998 | S. cerevisiae deletion strains, locus YMR223W, strain ubp8, hits give low values 0.987 | S. cerevisiae deletion strains, locus YMR231W, strain pep5, hits give low values 0.992 | S. cerevisiae deletion strains, locus YMR263W, strain SAP30, hits give low values 0.953 | S. cerevisiae deletion strains, locus YMR307W, strain GAS1, hits give low values 0.948 | S. cerevisiae deletion strains, locus YNL067W, strain RPL9B, hits give low values 0.996 | S. cerevisiae deletion strains, locus YNL071W, strain lat1, hits give low values 0.98 | S. cerevisiae deletion strains, locus YNL128W, strain TEP1, hits give low values 0.987 | S. cerevisiae deletion strains, locus YNL153C, strain GIM3, hits give low values 0.993 | S. cerevisiae deletion strains, locus YNL183C, strain NPR1, hits give low values 0.925 | S. cerevisiae deletion strains, locus YNL209W, strain ssb2, hits give low values 0.983 | S. cerevisiae deletion strains, locus YNL233W, strain BNI4, hits give low values 0.981 | S. cerevisiae deletion strains, locus YNL248C, strain rpa49, hits give low values 0.985 | S. cerevisiae deletion strains, locus YNL250W, strain rad50, hits give low values 0.956 | S. cerevisiae deletion strains, locus YNL271C, strain bni1, hits give low values 0.963 | S. cerevisiae deletion strains, locus YNL298W, strain CLA4, hits give low values 0.972 | S. cerevisiae deletion strains, locus YNL307C, strain MCK1, hits give low values 0.975 | S. cerevisiae deletion strains, locus YNL322C, strain KRE1 (second series), hits give low values 0.968 | S. cerevisiae deletion strains, locus YNL322C, strain KRE1, hits give low values 0.997 | S. cerevisiae deletion strains, locus YNR049C, strain mso1, hits give low values 1 | S. cerevisiae deletion strains, locus YNR052C, strain pop2, hits give low values 0.97 | S. cerevisiae deletion strains, locus YOL006C, strain TOP1, hits give low values 0.965 | S. cerevisiae deletion strains, locus YOL012C, strain htz1 1.01 | S. cerevisiae deletion strains, locus YOL147C, strain pex11, hits give low values 0.981 | S. cerevisiae deletion strains, locus YOR001W, strain rrp6, hits give low values 1.01 | S. cerevisiae deletion strains, locus YOR061W, strain CKA2, hits give low values 0.986 | S. cerevisiae deletion strains, locus YOR069W, strain VPS5, hits give low values 0.981 | S. cerevisiae deletion strains, locus YOR070C, strain gyp1, hits give low values 0.998 | S. cerevisiae deletion strains, locus YOR080W, strain dia2, hits give low values 0.986 | S. cerevisiae deletion strains, locus YOR083W, strain WHI5, hits give low values 0.933 | S. cerevisiae deletion strains, locus YOR106W, strain vam3, hits give low values 0.977 | S. cerevisiae deletion strains, locus YOR136W, strain idh2, hits give low values 0.967 | S. cerevisiae deletion strains, locus YOR144C, strain elg1, hits give low values 0.958 | S. cerevisiae deletion strains, locus YOR184W, strain ser1, hits give low values 0.966 | S. cerevisiae deletion strains, locus YOR231W, strain MKK1, hits give low values 0.978 | S. cerevisiae deletion strains, locus YOR265W, strain rbl2, hits give low values 0.988 | S. cerevisiae deletion strains, locus YOR270C, strain vph1, hits give low values 0.981 | S. cerevisiae deletion strains, locus YOR290C, strain snf2, hits give low values 0.987 | S. cerevisiae deletion strains, locus YOR316C, strain cot1, hits give low values 0.972 | S. cerevisiae deletion strains, locus YPL051W, strain arl3, hits give low values 0.988 | S. cerevisiae deletion strains, locus YPL055C, strain LGE1, hits give low values 1 | S. cerevisiae deletion strains, locus YPL078C, strain atp4, hits give low values 0.988 | S. cerevisiae deletion strains, locus YPL106C, strain sse1, hits give low values 0.958 | S. cerevisiae deletion strains, locus YPL240C, strain hsp82, hits give low values 1.02 | S. cerevisiae deletion strains, locus YPL241C, strain CIN2, hits give low values 0.993 | S. cerevisiae deletion strains, locus YPL256C, strain CLN2, hits give low values 0.972 | S. cerevisiae deletion strains, locus YPR119W, strain clb2, hits give low values 0.974 | S. cerevisiae deletion strains, locus YPR141C, strain kar3, hits give low values 0.952 | S. cerevisiae deletion strains, locus YPR163C, strain tif3, hits give low values 0.965 | S. cerevisiae deletion strains, locus YPR167C, strain met16, hits give low values 0.965 | S. cerevisiae deletion strains, strain wtn01, hits give low values 0.982 | S. cerevisiae strains, strain wild type, hits give low values 0.993
